Measurements taken from PubChem BioAssay (NCATS).
Inconclusive results are not listed. Activity calls are given as the source filed them. Calls follow the shape of the dose curve; as a rule, active = well fitted curve in the direction sought with a large enough effect; inconclusive = small, poorly fitted or top-dose-only effect, or another doubt; inactive = no such curve, though single readings can be large; an effect the other way counts as inactive or inconclusive.

Experiments:
[1] = target: Glutathione peroxidase 1 (Homo sapiens) (UniProt P07203); assay: Primary qHTS Assay for Inhibitors of Recombinant Selenoprotein Glutathione Peroxidase 1 (GPX1) (AID 1845191); also: nearly all actives have a fitted effect of over 65% in size; as to activity, negative = inhibition: % is scaled to controls: 0 for no effect and ±100 for the full control effect
Chain of Glutathione peroxidase 1 (Homo sapiens) (P07203 whole entry, looked up): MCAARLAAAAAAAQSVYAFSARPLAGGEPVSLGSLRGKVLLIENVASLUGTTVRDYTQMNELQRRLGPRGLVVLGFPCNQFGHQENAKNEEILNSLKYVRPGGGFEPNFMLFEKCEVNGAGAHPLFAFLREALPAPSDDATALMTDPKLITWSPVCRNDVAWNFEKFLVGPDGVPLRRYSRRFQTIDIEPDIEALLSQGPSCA
Method in brief: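 NADPH consumption tracked by fluorescence at 340/450 nm between t=0 and t=15 min, room temperature. Final mix: 10 nM GPX1, 100 nM glutathione reductase, 1 mM GSH, 0.5 mM NADPH, 0.5 mM cumene hydroperoxide, 0.01% BSA; 30 min compound–enzyme preincubation.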

[2] = target: Phospholipid hydroperoxide glutathione peroxidase GPX4 (Homo sapiens) (UniProt P36969); assay: Primary qHTS Assay for Inhibitors of Recombinant Selenoprotein Glutathione Peroxidase 4 (GPX4) (AID 1845192); also: nearly all actives have a fitted effect of over 65% in size; as to activity change, negative = inhibition: series mostly up to about 50 µM; % is scaled to controls: 0 for no effect and ±100 for the full control effect
Chain of Phospholipid hydroperoxide glutathione peroxidase GPX4 (Homo sapiens) (P36969 whole entry, looked up): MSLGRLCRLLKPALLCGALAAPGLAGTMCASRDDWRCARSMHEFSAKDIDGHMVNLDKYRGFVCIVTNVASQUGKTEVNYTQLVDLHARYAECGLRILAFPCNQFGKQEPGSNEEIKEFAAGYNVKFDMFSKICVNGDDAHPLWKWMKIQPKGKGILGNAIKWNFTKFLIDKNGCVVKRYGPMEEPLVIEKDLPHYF
Method in brief: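 NADPH consumption followed by fluorescence at 340/450 nm, t=0 and after 15 min at room temperature. Reaction started with cumene hydroperoxide (0.5 mM final) after 30 min compound–GPX4 preincubation; final 200 nM GPX4, 100 nM GR, 1 mM GSH, 0.5 mM NADPH.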

[3] = target: Luciferin 4-monooxygenase (Photinus pyralis) (UniProt P08659); assay: Primary firefly luciferase (FLuc) qHTS assay for identification of artifact compounds. (AID 1845220); also: nearly all actives have a fitted effect of over 60% in size;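 as to activity change, negative = inhibition: series mostly up to about 54 µM; plate controls were DMSO vehicle for no effect and no enzyme for full effect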
Method in brief: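 Cell-free, 1536-well qHTS. Buffer pH 7.6 with 0.01% Tween-20 and 0.05% BSA; 10 uM D-luciferin, 10 uM ATP; 10 nM P. pyralis luciferase; luminescence after 5 min.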

[4] = system: Nanoluciferase (engineered Oplophorus gracilirostris luciferase); assay: Primary Nanoluciferase (NLuc) qHTS assay for identification of artifact compounds. (AID 1845222);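 also: series mostly up to about 54 µM; 0% = DMSO and -100% = no enzyme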
Method in brief: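 Compounds are pinned into diluted (1:55) conditioned medium of NLuc-expressing S16 cells and held 15 min at room temperature protected from light. Nano-Glo substrate follows, and luminescence is read 5 min later.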

[5] = Primary redox qHTS assay for identification of artifact compounds. (AID 1845223);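 also: 0% = DMSO and 100% = reference compound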
Method in brief: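 Redox-cycling detection via DTT (250 uM final) oxidation coupled to Amplex Red (25 uM)/HRP (250 mU/mL) in HBSS. 15 min preincubation plus 30 min after DTT, room temperature. Ex/Em 525/598 nm; 4-parameter Hill fit against DMSO and 10 uM DA3003.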

C=C1CCC2[C@@](C)(C=O)CCC[C@]2(C)[C@H]1CC/C(C)=C/CO (some centres undefined)
inactive: Potency [1] | Potency [2] | Potency [3] | Potency [4]

CC(=O)C1CCC2(C)C3=C(CCC12C)C1(C)CCC(=O)C(C)(C)C1CC3 (centres undefined)
inactive: Potency [1] | Potency [2] | Potency [3] | Potency [4]

C=C1CCC(OC(C)=O)C2(C)CC3(O)OC(=O)C(C)=C3CC12 (centres undefined)
inactive: Potency [1] | Potency [2] | Potency [3] | Potency [4] | Potency [5]

CCOc1ccc(C(Nc2ccccn2)c2ccc3ccc(C)nc3c2O)cc1C (centres undefined)
inactive: Potency [1] | Potency [2] | Potency [3] | Potency [4]

CNC(=O)COC(=O)NCCC1CCN(c2cccc(C)n2)CC1
inactive: Potency [1] | Potency [2] | Potency [3] | Potency [4] | Potency [5]

C=CC1(C)CC2=CCC3C(C)(C(=O)O)CCCC3(C)C2CC1OC(C)=O (centres undefined)
inactive: Potency [1] | Potency [2] | Potency [3] | Potency [4]

CCOC(=O)N1CCC(NCCNC(=O)c2ccccc2C)CC1
inactive: Potency [1] | Potency [2] | Potency [3] | Potency [4]

NCCCC[C@H](NC(=O)[C@@H]1Cc2ccccc2CN1C(=O)CCC(=O)c1ccccc1)C(=O)NCC(c1ccccc1)c1ccccc1
inactive: Potency [1] | Potency [2] | Potency [3] | Potency [4]

COc1ccc(/C=C/C(=O)O[C@@H]2[C@@H](O)[C@H](C)O[C@@H](OC3C4C=COC(O[C@@H]5O[C@H](CO)[C@@H](O)[C@H](O)[C@H]5O)C4C4(CO)OC34)[C@@H]2O)cc1OC (some centres undefined)
inactive: Potency [1] | Potency [2] | Potency [3] | Potency [4] | Potency [5]

CC1CCC23COC(=O)C2=CC(O)CC3C1(C)CCC1=CC(=O)OC1O (centres undefined)
inactive: Potency [1] | Potency [2] | Potency [3] | Potency [4] | Potency [5]

C=CC(C)(O)CO[C@@H]1O[C@H](CO)[C@@H](O)[C@H](O)[C@H]1O (some centres undefined)
inactive: Potency [1] | Potency [2] | Potency [3] | Potency [4] | Potency [5]

CC1=CC(=O)CC(C)(C)C1(O)CCC(C)O (centres undefined)
inactive: Potency [1] | Potency [2] | Potency [3] | Potency [4] | Potency [5]

COC(=O)[C@H](CC1C=NC=N1)NCC12CC3CC(CC(C3)C1)C2 (some centres undefined)
inactive: Potency [1] | Potency [2] | Potency [3] | Potency [4] | Potency [5]

C[C@@H]1C(=O)O[C@H]2CC34[C@H]5C[C@@H](C(C)(C)C)C36[C@@H](OC(=O)[C@@H]6O)OC4(C(=O)O5)[C@]21O (some centres undefined)
inactive: Potency [1] | Potency [2] | Potency [3] | Potency [4] | Potency [5]

COc1cc(C2Oc3c(O)cc(CCCO)cc3C2CO)ccc1O[C@H]1O[C@H](C)[C@@H](O)[C@H](O)[C@@H]1O (some centres undefined)
inactive: Potency [1] | Potency [2] | Potency [3] | Potency [4] | Potency [5]

O=C(O)CCc1cc2ccoc2cc1O[C@@H]1O[C@H](CO[C@@H]2OC[C@](O)(CO)[C@H]2O)[C@@H](O)[C@H](O)[C@H]1O
inactive: Potency [1] | Potency [2] | Potency [3] | Potency [4] | Potency [5]

CC1[C@@H](O)[C@@H](O)C2[C@]3(C)C(C[C@H]4OC(=O)[C@H](O)[C@]1(O)[C@@]24C)C(C)(O)C[C@H](O)[C@H]3O (some centres undefined)
inactive: Potency [1] | Potency [2] | Potency [3] | Potency [4] | Potency [5]

COc1cc2c(cc1O)C1(OC)Cc3ccc4c(c3C1N(C)CC2)OCO4 (centres undefined)
inactive: Potency [1] | Potency [2] | Potency [3] | Potency [4] | Potency [5]

CC(=O)c1c(C)cc(O[C@@H]2O[C@H](CO)[C@@H](O)[C@H](O)[C@H]2O)cc1O
inactive: Potency [1] | Potency [2] | Potency [3] | Potency [4] | Potency [5]

COC(=O)[C@@]1(O)C=CC[C@@H]2[C@@]3(C)C[C@@H](c4ccoc4)OC(=O)[C@H]3CC[C@]21C
inactive: Potency [1] | Potency [2] | Potency [3] | Potency [4] | Potency [5]

OC[C@H]1O[C@@H](OCCc2ccc(O)cc2)[C@H](O)[C@@H](O)[C@@H]1O
inactive: Potency [1] | Potency [2] | Potency [3] | Potency [4] | Potency [5]

O=C1[C@H](O[C@@H]2O[C@H](CO)[C@@H](O)[C@H](O)[C@H]2O)Oc2ccccc2N1O
inactive: Potency [1] | Potency [2] | Potency [3] | Potency [4] | Potency [5]

COC(=O)C1=CO[C@@H](O[C@@H]2O[C@H](CO)[C@@H](O)[C@H](O)[C@H]2O)[C@@H]2[C@@H](C(=O)OC)[C@@H](O)C(O)[C@H]12 (some centres undefined)
inactive: Potency [1] | Potency [2] | Potency [3] | Potency [4] | Potency [5]

COc1cc2c(cc1O)C1(Cc3ccc4c(c3C1=O)OCO4)N(C)CC2 (centres undefined)
inactive: Potency [1] | Potency [2] | Potency [3] | Potency [4] | Potency [5]

CC(=O)N(O)CCCCCN1C(=O)CCC1=O
inactive: Potency [1] | Potency [2] | Potency [3] | Potency [4] | Potency [5]

C=C1CCC2C(C)(C(=O)O)CC(O)CC2(C)C1CC/C(C)=C/C(=O)O (centres undefined)
inactive: Potency [1] | Potency [2] | Potency [3] | Potency [4] | Potency [5]

C=C1[C@H]2CC[C@]3(O)[C@@](CC[C@@H]4[C@](C)(C(=O)O)CCC[C@]43C)(C2)[C@H]1OC(=O)/C(C)=C\C
inactive: Potency [1] | Potency [2] | Potency [3] | Potency [4] | Potency [5]

O=c1c2cccnc2n(-c2cccc([N+](=O)[O-])c2)c(=O)n1Cc1ccncc1
inactive: Potency [1] | Potency [2] | Potency [3] | Potency [4] | Potency [5]

CC1(C)CCC[C@@]2(C)[C@H]1[C@H](O)C=C1COC(=O)[C@@]12O
inactive: Potency [1] | Potency [2] | Potency [3] | Potency [4] | Potency [5]

COC(=O)C12C(=O)C(C)=C(O)C1(C)C(C)=CC1C34CCC(OC3=O)C(C)(C)C4CCC12C (centres undefined)
inactive: Potency [1] | Potency [2] | Potency [3] | Potency [4] | Potency [5]

COc1ccccc1CC(C(=O)O)N(C)C(=O)c1ccccc1 (centres undefined)
inactive: Potency [1] | Potency [2] | Potency [3] | Potency [4] | Potency [5]

OCCc1ccc(O[C@@H]2O[C@H](CO)[C@@H](O)[C@H](O)[C@H]2O)c(O)c1
inactive: Potency [1] | Potency [2] | Potency [3] | Potency [4] | Potency [5]

CC(C)(C)c1cc(CN2CCN(CC(O)c3ccc(Cl)cc3)CC2)cc(C(C)(C)C)c1O (centres undefined)
inactive: Potency [1] | Potency [2] | Potency [3] | Potency [4] | Potency [5]

CC1(CCC(=O)O)C(=O)C=CC23CC4CC(OC4(C)C2O)C13 (centres undefined)
inactive: Potency [1] | Potency [2] | Potency [3] | Potency [4] | Potency [5]

COc1ccc2c(c1)OC[C@]1(O)c3cc4c(cc3O[C@H]21)OCO4
inactive: Potency [1] | Potency [2] | Potency [3] | Potency [4] | Potency [5]

CCc1nc(C(N)=O)c(Nc2ccc(N3CCC(N4CCN(C)CC4)CC3)c(OC)c2)nc1NC1CCOCC1
inactive: Potency [1] | Potency [2] | Potency [3] | Potency [4] | Potency [5]

C[C@@H]1C[C@H](O[C@@H]2O[C@H](CO[C@@H]3OC[C@](O)(CO)[C@H]3O)[C@@H](O)[C@H](O)[C@H]2O)CC(C)(C)[C@H]1/C=C/[C@@H](C)O
inactive: Potency [1] | Potency [2] | Potency [3] | Potency [4] | Potency [5]

Cc1cc(O)c(C(C)C)cc1O[C@@H]1O[C@H](CO)[C@@H](O)[C@H](O)[C@H]1O
inactive: Potency [1] | Potency [2] | Potency [3] | Potency [4] | Potency [5]

CC(C)(O)C1CCC2(C)C3C(O)C4C(C13)C42CO (centres undefined)
inactive: Potency [1] | Potency [2] | Potency [3] | Potency [4] | Potency [5]

CC(=O)O[C@H]1[C@H](Oc2ccccc2COC(=O)C2(O)C=CCCC2=O)O[C@H](CO)[C@@H](O)[C@@H]1O (some centres undefined)
inactive: Potency [1] | Potency [2] | Potency [3] | Potency [4] | Potency [5]

CC1=C2C(=O)C=C(CO)[C@@H]2[C@H]2OC(=O)[C@H](C)[C@@H]2[C@@H](O)C1
inactive: Potency [1] | Potency [2] | Potency [3] | Potency [4] | Potency [5]

CC(=O)O[C@H]1[C@H](C)[C@@H](O)[C@H]2[C@@H]1C=C(C(=O)O)[C@H]1C[C@@H]3[C@H]([C@H]21)[C@H]1C(=O)O[C@@H]2CC[C@@]3(C)O[C@]1(O)[C@@H]2C
inactive: Potency [1] | Potency [2] | Potency [3] | Potency [4] | Potency [5]

C[C@@H]1O[C@@H](O[C@H]2[C@H](OC(C#N)c3ccc(O)cc3)O[C@H](CO)[C@@H](O)[C@@H]2O)[C@H](O)[C@H](O)[C@H]1O (some centres undefined)
inactive: Potency [1] | Potency [2] | Potency [3] | Potency [4] | Potency [5]

CC1(CO)CC[C@]2(C(=O)O[C@@H]3O[C@H](CO)[C@@H](O)[C@H](O)[C@H]3O)CC[C@]3(C)C(=CCC4[C@@]5(C)CC[C@H](O[C@@H]6O[C@H](C(=O)O)[C@@H](O)[C@H](O)[C@H]6O)C(C)(C)C5CC[C@]43C)C2C1 (some centres undefined)
inactive: Potency [1] | Potency [2] | activity change, negative = inhibition [3] -2.66% [at 11.6 µM] | activity, negative = inhibition [4] 2.96% [at 11.6 µM] | redox activity (% of DA3003) [5] 19.9% [at 11.5 µM]

C=C1C2(CCC(=O)OC2(C)C)CC(OC(=O)/C(C)=C/C)C2(C)C13OC14C(=O)OC(C)(C(=O)C12C(=O)OC4C)C3OC(C)=O (centres undefined)
inactive: Potency [1] | Potency [2] | Potency [3] | Potency [4] | Potency [5]

CC(=O)NCCCCn1c2c(c3ccccc31)C(=O)NCC2
inactive: Potency [1] | Potency [2] | Potency [3] | Potency [4] | Potency [5]

C=CC1C(O[C@@H]2O[C@H](CO)[C@@H](O)[C@H](O)[C@H]2O)OC=C(C(=O)OC)C1CC(=O)O (some centres undefined)
inactive: Potency [1] | Potency [2] | Potency [3] | Potency [4] | Potency [5]

C/C=C(\C)C(=O)OC[C@H]1O[C@H](O[C@H]2O[C@H](CO)[C@@H](OC(=O)/C(C)=C/C)[C@H](O)[C@H]2O[C@@H]2O[C@H](CO)[C@@H](O)[C@H](O)[C@H]2O)[C@H](O[C@@H]2O[C@H](CO)[C@@H](O)[C@H](O)[C@H]2O)[C@@H](O)[C@@H]1O
inactive: Potency [1] | Potency [2] | activity change, negative = inhibition [3] 1.93% [at 11.6 µM] | activity, negative = inhibition [4] 0% [at 11.6 µM] | redox activity (% of DA3003) [5] 3.6% [at 11.5 µM]

CC1CCC(=O)CC(O)C(O)CC(=O)O1 (centres undefined)
inactive: Potency [1] | Potency [2] | Potency [3] | Potency [4] | Potency [5]

CC(/C=C/[C@]1(O)[C@@]2(C)CO[C@@]1(C)C[C@@H](O)C2)=C\C(=O)O[C@@H]1O[C@H](CO)[C@@H](O)[C@H](O)[C@H]1O
inactive: Potency [1] | Potency [2] | Potency [3] | Potency [4] | Potency [5]
